High-throughput results (PubChem BioAssay)
Most compounds without a hit are left out; they make up all but 6.1% or so of the library.
D1 antagonist: antagonists of human D1 dopamine receptor. P21728. HEK293 TREx D1 cells, calcium flux, dopamine EC80; active compounds read low. AID 504652. activity change, negative = inhibition, % at 10 µM. 3.2% of 360,000 active; in the data active means activity change below about -30%; further: on the % scale 0 is the no-effect control and ±100 the full control effect
Target sequence (P21728 whole entry, looked up): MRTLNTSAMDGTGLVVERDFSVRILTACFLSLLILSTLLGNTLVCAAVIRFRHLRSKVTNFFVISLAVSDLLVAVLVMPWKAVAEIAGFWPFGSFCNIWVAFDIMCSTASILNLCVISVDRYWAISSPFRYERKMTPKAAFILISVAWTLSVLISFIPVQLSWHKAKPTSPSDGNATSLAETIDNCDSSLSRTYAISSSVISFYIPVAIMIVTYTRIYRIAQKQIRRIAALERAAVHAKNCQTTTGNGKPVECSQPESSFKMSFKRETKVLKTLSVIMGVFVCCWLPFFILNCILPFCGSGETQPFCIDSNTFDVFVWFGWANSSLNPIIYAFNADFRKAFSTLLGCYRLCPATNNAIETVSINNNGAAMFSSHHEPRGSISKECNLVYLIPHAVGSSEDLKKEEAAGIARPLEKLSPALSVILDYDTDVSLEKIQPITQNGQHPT
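Calcium flux readout: force-coupled, inducible Hek293 Trex D1 line, cells induced overnight at 30 C with tetracycline, dye-loaded 30–90 min at RT. Antagonism scored against EC80 dopamine challenge given 180 s after compound.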
D1 agonist: agonists of human D1 dopamine receptor. activation, % at 2 µM. HEK293 T-REx D1 cells, calcium flux, agonist mode. P21728. 1% of 360,000 active; in the data active means activation above about 30%; further: 0% is about no effect
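Inducible HEK293 T-REx D1 cells, force-coupled to calcium signalling, were plated at 4000 cells/well with tetracycline and held overnight at 30 C. After no-wash calcium dye loading, compound-evoked calcium rise over 180 s flagged agonists.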
DRD3 agonist: activates the human D3 dopamine receptor. P35462. D3R DiscoveRx beta-arrestin cells, luminescence, 90 min. max activation, %. 0.58% of 410,000 active. AID 652048; in the data active means max activation above about 30%; further: 0% is about no effect
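Agonist mode: compounds and dopamine controls were applied to plated cells for 90 min at 37 degrees C after an overnight attachment at 1500 cells/well. Luminescent read-out followed 30 - 60 minutes at room temperature with DiscoveRx detection reagent.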
ERG-DNA inh: blocks human ERG Ets domain binding to DNA; P11308; fluorescence polarization, His-ERG Ets domain / labelled DNA; Potency, µM (highest dose often 76.9 µM), without a hit: top-dose FP activity, negative = inhibition, most hits filed as inhibitors; 0.028% of 370,000 active; active means well fitted inhibition curve with a large enough effect in the polarisation, with a control signal flat; the % refers to the polarisation;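 further: polarization taken with two DNA probes labelled with fluorescein and Texas red; potency means the concentration at half of the fitted maximal effect; % of control where 0% means no effect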
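His-tagged ERG Ets domain (1 uM in the protein solution; 300mM KCl, 50mM Tris-HCl, 1mM EDTA, 1mM DTT, pH 7.5) received compound, then a probe mix of 5 nM fluorescein-DNA and 100nM Texas-615-DNA. Fluorescence polarization was read for both dyes.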
D3 antag: blocks the human D3 dopamine receptor. P35462. D3R cells, DiscoveRx beta-arrestin luminescence, antagonist mode; active compounds read low. max response, negative = inhibition, %. 2.5% of 360,000 active; in the data active means max response below about -50%; further: on the % scale 0 is the no-effect control and ±100 the full control effect
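Cells expressing the human receptor were seeded at 1500 cells/well, incubated overnight at 37 degrees C in 5% CO2, then exposed to library compounds with dopamine controls for 90 minutes at 37 degrees C before luminescent detection.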
D1 PAM: human D1 dopamine receptor positive modulation. HEK293 TREx D1 cells, calcium flux, dopamine EC20 potentiation. potentiation, % at 10 µM. 0.036% of 360,000 active; in the data active means potentiation above about 30%; further: 0% is about no effect
Active calls of the source: *; ? = inconclusive; . = not tested or not shown.

SMILES | D1 antagonist | D1 agonist | DRD3 agonist | ERG-DNA inh | D3 antag | D1 PAM
Cc1cc(C)c2c(CC(=O)NCc3ccco3)coc2c1 | -4 | -4 | 7 | -18% | 5 | -4
N=c1c2c(n(Cc3ccc(F)cc3)c3c1CCC3)CCCC2 | -30* | 3 | -3 | 15% | 1 | -9
CCC1CCCCN1C/C=C/c1ccccc1[N+](=O)[O-] (stereo not given) | 5 | 2 | -27 | -1% | -55* | 1
COc1ccc(-c2nc(SCC(=O)Nc3ccc4c(c3)OCO4)c(-c3ccc(F)cc3)[nH]2)cc1OC | -36* | 4 | -4 | -3% | . | -3
COC(=O)c1ccccc1NS(=O)(=O)c1ccc(F)cc1 | -36* | -1 | -9 | 5% | 16 | -2
CCOc1cc(C(=O)Nc2ccc(S(=O)(=O)Nc3cc(C)on3)cc2)cc(OCC)c1OCC | 32 | 2 | 3 | . | 12 | -2
COc1cc(OC)cc(-c2ncc3ccccn23)c1 | -1 | -3 | -9 | -3% | -58* | 5
Cc1cc(C)nc(SCc2cc(=O)c(OC(=O)c3cccc([N+](=O)[O-])c3)co2)n1 | -20 | 1 | 111* | 1% | 68 | -10
COc1ccccc1N1CCN(C(=O)COc2cc(C)ccc2C)CC1 | -23 | 12 | -9 | -1% | ? | 7
Clc1ccccc1-c1ccc2ncnc(NCc3cccnc3)c2c1 | -16 | 3 | . | . | . | -9
Cc1ccccc1NC(=S)NCCC(c1ccccc1)c1ccccc1 | -8 | 4 | -23 | -6% | -60* | -8
CCOC(=O)N1CCN(C(=O)c2noc3c2COc2ccccc2-3)CC1 | -31* | 7 | -6 | 5% | 0 | -4
Cc1ccc(C2C3CN(C(C)C)CC=C3C(C#N)=C(N)C2(C#N)C#N)cc1 (stereo not given) | 3 | 26 | -11 | 1% | -86* | -5
Cc1ccc(C)c(S(=O)(=O)N2CCCC2CNC(=O)C(=O)NC2CCCC2)c1 (stereo not given) | -17 | 3 | 2 | -2% | -15 | 5
CCn1c(C(=O)N2CCC(C(=O)NCCCOC)CC2)cc2sccc21 | 9 | 0 | -4 | 4% | . | -4
COc1ccc(C(=O)NNC(=O)c2cc3cc([N+](=O)[O-])ccc3oc2=O)cc1OC | 7 | 0 | -23 | 8% | -53* | -5
N#Cc1c(-c2ccccc2)nc(-c2ccncc2)[nH]c1=O | -1 | 1 | 4 | 2% | 11 | -1
COc1cc(NC(=O)c2cc(-c3cccnc3)nc3ccc(Br)cc23)cc(OC)c1 | -4 | 3 | 36* | -4% | 27 | 1
COc1cc(/C=C2\CCCc3c2nc2ccccc2c3C(=O)O)cc(OC)c1O | 8 | 1 | -3 | -3% | 3 | 4
O=C(Nc1cccc(Br)c1)c1ccc(Cl)c(S(=O)(=O)N2CCOCC2)c1 | 5 | 0 | 12 | . | 17 | 2
CCN1CCN(c2ncc(C(=O)Nc3cc(Cl)c(OC)cc3OC)c3ccccc23)CC1 | -3 | 3 | 1 | -2% | -28 | -4
COc1cc(/C=C/CN2CCN(Cc3ccc(C)o3)C(CCO)C2)ccc1O (stereo not given) | 11 | 0 | -51 | 6% | -61* | -4
Cc1ccc(NC(=O)CSc2ccc(-c3ccc4c(c3)OCO4)nn2)cc1F | -2 | -1 | 14 | -3% | 6 | -4
COC(=O)c1ccc(CSc2nc(C)nc3c2c(=O)n(C)c(=O)n3C)o1 | -39* | 2 | 3 | -14% | -8 | -3
Cc1ccc(S(=O)(=O)/N=C2/NC(=O)/C(=C/c3cccnc3)S2)cc1 | -35* | 3 | -8 | -2% | 0 | 2
Cc1cc(Cl)ccc1OCC(=O)N[C@@H](Cc1ccccc1)c1nc2ccccc2[nH]1 | -4 | 2 | -3 | 16% | -19 | 1
CCN1CCCC(CO)(Cc2ccccc2)C1 (stereo not given) | -6 | 2 | -3 | -2% | 16 | -6
COc1ccc(CCNC(=O)c2ccc3c(c2)sc2nc(-c4ccccc4)cn23)cc1OC | -10 | 1 | -4 | 0% | . | 2
COc1ccc2c(c1)CCc1c(C(=O)Nc3ccc(OC)cc3OC)noc1-2 | -18 | -1 | -5 | 4% | . | -2
